Experimental data from PubChem BioAssay AID463173 (ICCB-Longwood Screening Facility, Harvard Medical School, 2010).
Out of some 52,000 compounds screened, about 1,700 (3.3%) were called active. Many of the other results were omitted from the sample, so actives are more common in it than they were. A number with no mark means an inactive call. Cut-off read from the data, not from the text of the source: active = survival mostly below about 52% (no sharp cut-off); inactive = mostly above about 56%.

tested on: Wild type; experiment: growth inhibition of S. aureus wild type versus tarO mutant, primary screen, teichoic acid synthesis inhibitors, RN4220, OD600 (AID 463173); settings: S. aureus RN4220 wild type/DeltatarO growth, OD600, 18 h, hits give low values, screened at 18.75 µg/mL (by protocol)

Structure (SMILES)	survival
COc1cc(C)ccc1OCCSc1nc(-c2cccc(C)c2)nc2cc(=O)[nH]n12	88%
Cc1ccc(-c2nc(CS(=O)CC(=O)N3CCN(c4cccc(Cl)c4)CC3)c(C)o2)cc1 (stereo not drawn)	5% (active)
CC(C)c1ccc(NC(=O)C2CCCN(S(=O)(=O)c3cccc4nsnc34)C2)cc1 (stereo not drawn)	70%
COc1ccc(Nc2nc(N)nc(CSc3nc4cc(OC)ccc4s3)n2)cc1	8% (active)
CCOC(=O)c1oc2c(c1C)-c1nn(Cc3cccc(Cl)c3)cc1CC2	66%
C#CC(C)(CC)NC(=O)Cn1nnc(-c2ccc(OCc3ccccc3Cl)cc2)n1 (stereo not drawn)	74%
CC(C)Cn1c(-c2ccccc2Cl)nc2ccccc21	26% (active)
COc1cc(C2CC(=O)Nc3c2c(=O)[nH]c2ncnn32)ccc1O (stereo not drawn)	77%
COc1ccc(C(CNC(=O)c2oc3cc(C)c(C)cc3c2C)N2CCCCC2)cc1 (stereo not drawn)	102%
O=C(CCC(=O)N1Cc2ccccc2Oc2ncccc21)Nc1ccc(Cl)cc1	10% (active)
CC(C)CCNC(=O)CCC(=O)N1Cc2ccccc2Oc2ncccc21	65%
CCOC(=O)c1cnc2c(Cl)cc(Cl)cc2c1Nc1ccccc1OC	65%
Cc1ccc(-n2cc(-c3ccccc3)c3c(N4CCCCC4)ncnc32)cc1	80%
O=C(c1cnc2c(c1)COc1ccc(Cl)cc1-2)c1ccccc1O	131%
COc1ccc(C2=Nc3ccccc3N(CC(=O)Nc3cccc(C(C)=O)c3)C(=O)C2)cc1	136%
CCOc1cc(C#N)c(NC(=O)c2cccc(S(=O)(=O)N3CCOCC3)c2)cc1OCC	131%
O=C(NCc1ccccc1)C(=O)NCC(c1ccco1)S(=O)(=O)c1ccccc1 (stereo not drawn)	67%
CCOc1ccc(CCNC(c2nnc(-c3ccccc3)o2)c2ccccc2Cl)cc1OCC (stereo not drawn)	4% (active)
Cc1cccc(S(=O)(=O)Nc2cccc(-c3ccc(N4CCCCC4)nn3)c2)c1	69%
COc1ccccc1OCCn1c(NC(=O)c2ccc(Cl)cc2)nc2ccccc21	80%
COc1ccc(OCC(=O)OCc2cc(=O)n3nc(-c4cccs4)sc3n2)cc1	87%
Cc1cccc(NC(=O)Cn2c(=O)sc3ccccc32)c1	119%
COc1ccc(CNCCC(c2ccc3c(c2)OCO3)c2ccccc2OC)cc1 (stereo not drawn)	25%
CCOc1ccc(C(=O)N2CCCCC2CCN2CCOCC2)cc1 (stereo not drawn)	88%

Structure (SMILES)	survival
Cc1ccc(CN2C(=O)C(O)(CC(=O)c3ccc(C)cc3)c3ccccc32)cc1 (stereo not drawn)	66%
COc1cc(NC(=O)c2ccc(C)cc2)ccc1NC(=O)c1cc2ccccc2o1	75%
COCCNC(=O)C(=O)Nc1c2c(nn1-c1ccccc1)CS(=O)(=O)C2	76%
Cc1ccc(Cl)cc1N1CCN(S(=O)(=O)c2ccc3c(c2)CC(=O)N3C)CC1	113%
COc1ccc(-c2cc3nc(C)c(CCC(=O)N4CCN(c5ccc(F)cc5)CC4)c(C)n3n2)c(OC)c1	85%
CCOC(=O)c1cnc2c(ccc3ccccc32)c1Nc1cccc(C(F)(F)F)c1	37%
CCCc1cnc2c(c1SCC(=O)NCc1ccc(C)cc1)c(=O)n(C)c(=O)n2C	-6% (active)
Cc1cccc(N2CCN(C(=O)Cn3c(=O)c4cccn4c4ccc(F)cc43)CC2)c1C	85%
CC1CCCN(c2nc(-c3ccccc3O)nc3ccccc23)C1 (stereo not drawn)	-3% (active)
CCN(CCCNC(=O)c1cc2c(Cl)nc3ccccc3c2s1)Cc1ccccc1	96%
Cc1cn(C)c(CC(=O)NCc2ccccc2)c1C(=O)O	80%
CC(=O)c1ccc(NC(=O)COCc2cc(-c3ccco3)on2)cc1	129%
O=C(CN1C(=O)C2(SCC(=O)N2c2ccccc2)c2ccccc21)NCc1ccccc1Cl (stereo not drawn)	97%
CCOC(=O)c1c(C)oc2ncnc(Nc3ccc(OCC)cc3)c12	72%
Cc1c(C(=O)Nc2ccccc2Br)oc2ccc(S(=O)(=O)N3CCCCCC3)cc12	83%
CCOC(=O)C1CCC(CN(Cc2ccc(Cl)cc2)S(=O)(=O)c2cc(Cl)cc(Cl)c2)CC1 (stereo not drawn)	59%
COc1ccc(-c2csc3ncnc(Nc4cccc(F)c4)c23)cc1	-3% (active)
CCC(Oc1ccccc1F)C(=O)N1CCC(c2nc3ccccc3s2)CC1 (stereo not drawn)	-3% (active)
CCOCCCN(Cc1ccco1)C(=O)c1cc2c(s1)-c1c(C)cccc1OC2	12% (active)
Cc1cccc(C)c1OCCn1c(C2CC(=O)N(c3cccc(Cl)c3)C2)nc2ccccc21 (stereo not drawn)	84%
COc1cc(OC)c(NC(=O)Nc2cccc(OCc3cc(=O)n4ccccc4n3)c2)cc1Cl	87%
COc1cccc(-c2nnc(SCC(=O)N3c4ccccc4Sc4ccccc43)o2)c1	11% (active)
Cc1ccc(Cn2cc(S(=O)(=O)c3ccccc3)c(=O)c3cc(F)c(N4CCOCC4)cc32)cc1	58%
C=CCc1ccccc1OCc1nc2ccccc2n1CC	76%

Structure (SMILES)	survival
COc1cc(NC(=O)CNC(=O)Cn2ccc3ccccc3c2=O)cc(OC)c1OC	130%
Cc1cccc(Cn2c(SCc3ccc(C(=O)NCc4ccccc4F)cc3)nc3ccncc32)c1	80%
Cc1ccc(NC(=O)Cn2c(=O)ccc3cc(S(=O)(=O)N4CCC(C)CC4)ccc32)cc1Cl	88%
CC(C)c1ccc2occ(CC(=O)Nc3cccc(C(F)(F)F)c3)c2c1	0% (active)
CCOC(=O)c1ccccc1NC(=O)Cn1c(=O)n(Cc2ccccc2)c(=O)c2c(C)c(C)sc21	90%
COCCn1c(=S)[nH]c2ccccc2c1=O	105%
CCOc1ccc2ncc3c(-c4cccc(OC)c4)nn(-c4ccccc4)c3c2c1	125%
O=C(NCc1cccc(F)c1)c1ccc(NC(=O)c2nsc3ccccc23)cc1	-4% (active)
CCCNC(=O)Cn1nc(-c2ccc(OC)cc2)c2cnc3ccc(F)cc3c21	73%
CCOc1ccc(-c2c(C)nn3c(C)c(C(=O)NCCN(C)C)cnc23)cc1OCC	87%
CCc1ccc(CNC(=O)c2ccc(-c3nc(CSc4ccc(C)cc4)c(C)o3)cc2)cc1	63%
CCOC(=O)c1c(-c2ccccc2)oc2ccc(NS(=O)(=O)c3ccc(C)cc3C)cc12	51%
Cc1cc(C)n(-c2nc3cc(Cl)ccc3nc2Nc2ccc(C)c(F)c2)n1	86%
Cc1ccc(CNC(=O)c2ccccc2NC(=O)c2nsc3ccccc23)cc1	75%
COc1ccc2c(c1)cc1c(=O)n(CC(=O)NCCc3ccccc3)nc(C)n12	81%
O=c1[nH]c2cc3c(cc2cc1CN(CCN1CCOCC1)C(=S)Nc1ccccc1)OCCO3	109%
CCOc1ccccc1NC(=O)COC(=O)CC(C)(C)CC1=NS(=O)(=O)c2ccccc2N1	63%
CCOC(=O)c1ccc(NC(=O)CSc2nc(C)c(Cc3ccccc3)c(=O)[nH]2)cc1	80%
CCOc1ccc(-n2c(SCc3ccc(C(=O)OC)o3)nc3c([nH]c4ccccc43)c2=O)cc1	82%
O=S(=O)(Nc1ccc(Br)cc1)c1ccc2nc(-c3ccccc3)[nH]c2c1	-3% (active)
CC1CCN(C(=O)CSc2nc3c([nH]c4ccccc43)c(=O)n2-c2ccccc2)CC1	83%
Cc1ccc2nc(-c3c[nH]c4ccccc34)c(Nc3ccc(F)cc3)n2c1	72%
O=C(CSc1nc2c([nH]c3ccccc32)c(=O)n1-c1ccccc1F)Nc1cccc(C(F)(F)F)c1	71%
CC1(C)N=C2C(=[N+]1[O-])CCC/C2=N/O	110%

Structure (SMILES)	survival
CCCn1c(N2CCN(Cc3ccc(Cl)cc3)CC2)nc2ccccc21	123%
O=C(Nc1cc(-c2ccc(F)c(F)c2)no1)c1ccccc1F	92%
COc1ccc(-n2ncc3c(NCCCOC(C)C)ncnc32)cc1	-2% (active)
CCCS(=O)(=O)c1ncc(Cl)c(C(=O)Nc2scc(-c3ccccc3)c2C(=O)OCC)n1	4% (active)
Cc1cc(C)cc(NC(=O)Cn2nnc(C(=O)NCc3ccccc3Cl)c2N)c1	77%
CCN(CC)C(=O)Cn1c(=O)cc(C)c2c(C)nn(-c3cccc(Cl)c3C)c21	85%
CCOC(=O)c1cnc2ccc(C)cc2c1NCCc1ccc(OC)c(OC)c1	117%
COc1ccc2c(Sc3ccccc3)c(C(=O)NCc3ccc(OC(C)C)cc3)[nH]c2c1	125%
CCOc1ccc(NC(=O)CSc2nc(-c3cccc(Cl)c3)nc3c2Cc2c(CO)cnc(C)c2O3)cc1	84%
CC1=C(c2ccc(C(C)C)cc2)S(=O)(=O)N=C1N1CCC(C(=O)NCc2ccc(C)o2)CC1	63%
CCOC(=O)c1cc(-c2ccccc2)n(CCCC(=O)Nc2ccc(C)cc2Cl)c1C	91%
COc1ccc(NC(=O)CN(c2ccc(C)cc2)S(=O)(=O)c2cccs2)cc1	84%
CCCOc1ccc(C2c3c(-c4ccccc4O)n[nH]c3C(=O)N2Cc2cccnc2)cc1 (stereo not drawn)	3% (active)
CCCn1c(NCc2ccccc2C)nc2ccccc21	95%
COc1ccc(CNCc2ccc3c(c2)n(C)c(=O)n3C)cc1	90%
Cc1ccc(-c2nc(CCNC(=O)C(=O)Nc3ccc(F)cc3F)cs2)cc1	63%
Cc1ccccc1CCNC(=O)c1cc2ccccn2n1	84%
COC(=O)C1=C(C)N(c2ccc(N(C)C)cc2)C(C)=C(C(=O)OC)C1c1ccccc1	101%
Oc1ccc(Br)cc1C1CC(c2ccccc2)=NC(c2ccco2)N1 (stereo not drawn)	1% (active)
Clc1ccc(CCNc2nc3ccccc3c3nc(-c4ccccc4)nn23)cc1	38%
CCc1ccc(C(=O)NC2=NC(c3ccccc3F)CC(=O)N2)cc1 (stereo not drawn)	166%
